Assay outcomes: PubChem BioAssay, National Center for Advancing Translational Sciences (NCATS)
D1 ag – activates the human D1 dopamine receptor. HEK293 T-REx D1 cells, calcium flux, agonist mode. activation, % at 2 µM. 1% of 360,000 active. AID 504660; note: 0% is about no effect
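Inducible HEK293 T-REx D1 cells, force-coupled to calcium signalling, were plated at 4000 cells/well with tetracycline and held overnight at 30 C. After no-wash calcium dye loading, compound-evoked calcium rise over 180 s flagged agonists.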
D1 antag – blocks dopamine activation of the human D1 receptor | P21728 | HEK293 TREx D1 cells, calcium flux, dopamine EC80; hits give low values | activity change, negative = inhibition, % at 10 µM | 3.2% of 360,000 active; in the data active = activity change below about -30%; note: % is set by controls: 0 for no effect and ±100 for the full control effect
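Tetracycline-induced HEK293 T-REx cells with force-coupled D1 receptor were loaded with a no-wash calcium dye. Compound was added after a 10 s baseline and read kinetically for 180 s; EC80 dopamine was then added and calcium flux followed another 180 s.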
TRHR PAM – allosteric enhancers of human TRH receptor. P34981. 0.66% of 360,000 active. enhancement, % at 2 µM. AID 493056. TRHR cells, fluo-8 calcium fluorescence, EC20 TRH enhancement; in the data active = enhancement above about 30%; note: 0% is about no effect
Target sequence (P34981 whole entry, looked up): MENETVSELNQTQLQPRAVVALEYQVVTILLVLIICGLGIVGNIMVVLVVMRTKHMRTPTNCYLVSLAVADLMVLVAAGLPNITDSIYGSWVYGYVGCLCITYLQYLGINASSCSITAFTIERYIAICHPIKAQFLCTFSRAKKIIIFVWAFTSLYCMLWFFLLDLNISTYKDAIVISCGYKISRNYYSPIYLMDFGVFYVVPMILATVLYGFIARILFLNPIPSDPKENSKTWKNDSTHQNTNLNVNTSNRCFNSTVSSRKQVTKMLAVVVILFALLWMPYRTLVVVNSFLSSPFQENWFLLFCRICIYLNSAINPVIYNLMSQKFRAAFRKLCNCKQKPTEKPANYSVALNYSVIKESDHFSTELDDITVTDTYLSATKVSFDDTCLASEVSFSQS
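Enhancer read-out: after compound pinning and an initial kinetic agonist-mode read, an EC20 of TRH (10 nM final) was injected and fluo-8 calcium signal (Ex 480/Em 530) followed at 1 s/cycle for 100 cycles in TRHR-expressing cells.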
D1 PAM – human D1 dopamine receptor positive modulation; P21728; HEK293 TREx D1 cells, calcium flux, dopamine EC20 potentiation; potentiation, % at 10 µM; 0.036% of 360,000 active; AID 504651; in the data active = potentiation above about 30%; note: 0% is about no effect
TRHR ag – TRH receptor (human) agonism. P34981. TRHR cells, calcium flux fluo-8, FDSS agonist mode. 0.18% of 360,000 active. activation, % at 2 µM; note: 0% is about no effect
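In this calcium-flux screen, cells bearing human TRHR are dye-loaded with fluo-8, baselined for 10 cycles, then exposed to library compounds; positive kinetic calcium responses during the agonist phase mark hits, with TRH as control.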
Active calls of the source: *; · = not tested or not shown. Most compounds without a hit are left out; they make up all but 4.7% or so of the library. Cut-off read from the data, not from the text of the source, unless noted: active = activation above about 30%; inactive = the rest.

SMILES	D1 ag	D1 antag	TRHR PAM	D1 PAM	TRHR ag
O=C1CCC(C(=O)N2CCCO2)CN1Cc1cccc(C(F)(F)F)c1 (stereo unspecified)	3	-3	2	3	0
CCCOc1cccc(C(=O)Nc2cc(-c3ccccc3)no2)c1	6	0	1	-1	3
CCCCCCSc1nsc(NC(=O)CCC)n1	13	-39*	18	3	0
CN(C)c1ccc(C(C(=O)NCc2ccccc2)N(Cc2cccnc2)C(=O)c2snc(C(N)=O)c2N)cc1 (stereo unspecified)	2	22	-5	-5	-1
CC(C)c1ccc(N(C(=O)c2snc(C(N)=O)c2N)C(C(=O)NCC2CCCO2)c2ccc(N(C)C)cc2)cc1 (stereo unspecified)	57*	48	3	3	0
CC1(C)CC(=O)C(C=Nc2cc(C(=O)c3ccccc3)ccc2N)=C(O)C1	13	-45*	-6	-14	3
Cc1c(C)c2cc3c(c(C)c2oc1=O)OCN(CCc1ccccc1)C3	5	8	-6	-2	23
COc1ccccc1N1CCN(C(=O)C2CCN(S(=O)(=O)Cc3ccccc3)CC2)CC1	0	5	-2	-1	-1
COc1ccc(NS(=O)(=O)c2cc([N+](=O)[O-])ccc2N/N=C\c2c(C)[nH]c3ccccc23)cc1	18	4	-5	-3	12
O=C1Nc2ccccc2C(O)(C(=O)NCc2ccc3c(c2)OCO3)N1c1ccc(Cl)c(Cl)c1 (stereo unspecified)	31*	3	-7	4	7
Cc1cccc2sc(N(Cc3cccnc3)C(=O)CCS(=O)(=O)c3ccccc3)nc12	8	·	-2	4	0
N#Cc1c(-c2ccccc2)[nH]c(=O)[nH]c1=O	4	-35*	1	0	-1
O=C(CNC(=O)c1ccc2c(c1)OCO2)N/N=C/c1cc(Br)ccc1O	2	-6	10	3	-1
CC(C)(C)C(=O)OCc1cc(=O)n2nc(C3CCCCC3)sc2n1	2	-33*	-5	-1	0
OC(CNCCc1ccc(C(F)(F)F)cc1)COc1ccc2ccccc2c1 (stereo unspecified)	106*	10	-1	7	5
Cc1ccc(Cl)cc1NC(=O)CCc1c(C)nc2c3cccnc3nn2c1C	-1	-1	-6	1	0
O=C(Nc1ccc(O)c(-c2nc3ccccc3o2)c1)c1cccs1	0	-4	0	-4	1
COc1ccc(OC)c(-c2cc(C(=O)Nc3c(C)nn(Cc4ccc(Cl)cc4)c3C)no2)c1	4	7	5	4	-1
COc1ccccc1NS(=O)(=O)c1ccc(C)c(C(=O)NC2CCN(Cc3ccccc3)CC2)c1	4	-6	23	-5	0
CCOc1cc(NC(=S)Nc2ccc(Cl)cc2)c(OCC)cc1NC(C)=O	9	-40*	8	1	0
CN(C)CCCN(Cc1ccccc1)C(=S)Nc1cccc(C(F)(F)F)c1	23	2	-2	-5	1
CCOC(=O)c1sc(NC(=O)c2c(CC)noc2C)nc1C	5	-12	-5	-11	1
COc1ccccc1COCC(O)CNCCc1ccc(C(F)(F)F)cc1 (stereo unspecified)	50*	-25	-5	-2	1
Cc1nc(/C(N)=N/OC(=O)c2ccc(Cl)cc2)c(C(F)(F)F)o1	-1	-35*	-5	-1	-1
CC(C)c1ccc(Nc2sc(C(=O)c3ccccc3)c(N)c2S(=O)(=O)c2ccccc2)cc1	13	8	-12	0	0
SMILES	D1 ag	D1 antag	TRHR PAM	D1 PAM	TRHR ag
CC1(CCc2ccc3c(c2)OCO3)NCCc2c1[nH]c1ccccc21 (stereo unspecified)	128*	-38*	-7	-5	2
CCOc1ccc(C(=O)c2ccncc2)cc1	1	-5	5	-1	-1
COc1cccc(NC(=O)Cn2c(-c3nonc3N)nc3ccccc32)c1	5	5	2	-2	0
O=C(CN(Cc1ccco1)C(=O)c1cccc(F)c1)Nc1ccccc1C(F)(F)F	1	1	-2	-8	0
CC(C)(C)CC(=O)Nc1cc2c3c(c1)CCN3C(=O)CC2	3	0	8	2	0
COc1ccc(C(=O)N/N=C(/C)c2cccc(NC(=O)c3ccncc3)c2)cc1OC	3	3	8	-2	0
Cc1ccccc1-n1cnc2cc(NCc3cccs3)ccc21	6	-37*	-5	-10	-1
Cc1ccc(-c2csc(NC(=O)/C=C/c3cccs3)n2)cc1C	3	-79*	-1	-4	1
Cc1[nH]c2ccccc2c1/C=N/n1cnnc1	2	-7	-5	-8	0
Cc1ccccc1C(=O)Nc1ccnn1C1CCN(C(=O)c2ccoc2)CC1	4	-45*	1	-5	0
CC(Oc1ccc(Cl)cc1)C(=O)N(C)CC(=O)Nc1ccc(N2CCOCC2)cc1 (stereo unspecified)	2	11	-3	-2	0
COc1ccccc1CNC(=O)CN(C)c1nn2c(=O)cc(C)nc2s1	3	7	2	-1	1
CCCCCCCC(=O)NNC(=O)Cc1ccccc1	2	-54*	-4	-1	0
COc1ccc(C)cc1NC(=O)CCS(=O)(=O)c1ccc2c(c1)CC(=O)N2C	2	-32*	12	-1	0
Clc1ccc(OCCSCc2nc3ccccc3[nH]2)cc1	21	-49*	2	-4	0
O=C(Nc1cc(S(=O)(=O)N2CCOCC2)ccc1Cl)c1cc2ccccc2o1	3	-48*	2	-6	0
Cc1ccc(C(C)C)c(OCCNCc2ccccc2)c1	53*	14	6	6	0
O=C(CN1CCN(S(=O)(=O)c2ccccc2[N+](=O)[O-])CC1)Nc1ccc(N2CCOCC2)cc1	9	-46*	7	-13	0
COc1ccc(/C=C/C(=O)c2ccccc2)cc1COc1ccc(F)cc1	17	-33*	-5	-6	4
O=C(CSc1ccc(Cl)cc1)N/N=C/c1ccc([N+](=O)[O-])o1	9	-34*	-2	-11	0
O=C(Cn1c(=O)n(Cc2ccccc2)c(=O)c2sc3ccccc3c21)Nc1ccc(F)cc1	1	-10	13	1	2
CC(=O)N1c2ccc(S(=O)(=O)N(C)CC(=O)NC(C)c3ccccc3)cc2CC1C (stereo unspecified)	-1	-2	6	-1	0
COc1ccc(NC(=S)Nc2cc(C)[nH]n2)cc1Cl	12	8	-3	-2	-2
Cn1nc(C(=O)NCc2cccc(Cl)c2)c2c1-c1ccccc1SC2	-1	2	-2	-1	0
COc1cccc(C(=O)c2c(N)c(-c3nc(-c4ccccc4)cs3)c3ccccn23)c1	8	-43*	8	2	1
CC(=O)N1N=C(c2cccc(NS(C)(=O)=O)c2)CC1c1cccs1 (stereo unspecified)	0	-8	5	3	1
c1ccc(N2CCN(c3cnccn3)CC2)nc1	-1	-41*	1	4	1
